Entries with a potency or affinity are not part of this list.

In general, Inhibition refers to the change of the read-out against control, counted positive when it falls.

One test concerns Staphylococcus aureus. Conditions: Concentration 32 ug.mL-1;; ASSAY_TEST Inhibition of Bacterial Growth; detection method Absorption (OD600); MEDIA CAMHB; plate type 384well; NBS; CORNING #3640; time 18 hr.
Consider `Cc1ccc(NC(=O)Cn2nc3c(SC4CCCCC4)nccn3c2=O)cc1F`, for which the Inhibition was determined as 10.42%.

On to `Cc1nnc2ccc(S(=O)(=O)N(Cc3ccccc3Cl)c3cccc(F)c3)cn12`, for which the Inhibition is recorded as -1.06%.

In the case of `CCc1nnc2c(=O)n(CC(=O)Nc3ccc4c(c3)OCCO4)c3ccccc3n12`, the Inhibition was determined as 2.09%.

With `Cc1ccc(-c2cc3c4nnc(CCC(=O)NCCCc5ccccc5)n4ccn3n2)cc1C`, the Inhibition amounted to 6.48%.

For the molecule `O=c1c2sccc2n2c(=O)n(Cc3c(F)cccc3Cl)nc2n1Cc1cccs1`, the Inhibition is 6.51%.

For `Cc1ccc(NC(=O)CSc2nnc3c(=O)n(-c4ccccc4)ccn23)c(C)c1`, the Inhibition was 7.2%.

With `CCCc1nnc2c(=O)n(CC(=O)Nc3ccc(Cl)c(Cl)c3)c3ccccc3n12`, the Inhibition was -1.25%.

As to `CCOC(=O)c1ccccc1NC(=O)CSc1nnc2ccc(C(=O)Nc3cccc(F)c3)cn12`, the Inhibition is given as 9.51%.

Consider `COc1cccc(-n2ccn3c(SCC(=O)c4c[nH]c5ccccc45)nnc3c2=O)c1`, for which the Inhibition was determined as 3.92%.

For the molecule `Cc1ccc(NC(=O)CSc2nc3ccccc3n3cnnc23)c(Br)c1`, the Inhibition is recorded as -13.31%.

For `CCCCn1c(=O)c2sccc2n2c(=O)n(CC(=O)N3CCCC(C(=O)OCC)C3)nc12` (stereo not given), the Inhibition amounted to 0.89%.

As to `O=C(Cn1nc2ccc(SC3CCCCC3)nn2c1=O)Nc1ccc2c(c1)OCO2`, the Inhibition is given as -7.41%.

As for `CN(C(=O)Cn1nc2n(Cc3ccco3)c(=O)c3sccc3n2c1=O)c1ccccc1`, the Inhibition worked out at 0.44%.

As for `Cc1ccc(NC(=O)Cn2nc3c(N4CCCC4)nccn3c2=O)cc1Cl`, the Inhibition stood at 3.49%.

For `CC(C)CCNC(=O)Cn1nc2n(Cc3ccco3)c(=O)c3sccc3n2c1=O`, the Inhibition is recorded as 8.27%.

In the case of `CCOC(=O)c1ccc(NC(=O)Cn2nc3c4cc(-c5ccc(C)c(C)c5)nn4ccn3c2=O)cc1`, the Inhibition was 3.76%.

As to `CSc1cccc(NC(=O)Cn2nc3c(N4CCCC4)nccn3c2=O)c1`, the Inhibition was -20.72%.

In the case of `Cc1ccc(NC(=O)CSc2nnc3n(CC4CCCO4)c(=O)c4sccc4n23)cc1F` (stereo not given), the Inhibition amounted to 4.36%.

Regarding `Cc1nnc2ccc(S(=O)(=O)N(Cc3cccc(F)c3)c3cccc(Cl)c3)cn12`, the Inhibition is reported as 1.14%.

In the case of `Cc1ccc(C)c(Cn2nc3n(CCC(C)C)c(=O)c4sccc4n3c2=O)c1`, the Inhibition was found to be 8.96%.

Turning to `Cc1cc(Br)ccc1NC(=O)Cn1nc2c(SC3CCCCC3)nccn2c1=O`, the Inhibition is given as 6.25%.

As for `COc1ccc(-c2cc3c4nnc(CCC(=O)NCc5ccc(OC)cc5OC)n4ccn3n2)cc1`, the Inhibition came to 16.19%.

For the molecule `CSc1ccc(CNC(=O)Cn2nc3c(Oc4cccc(C)c4C)nccn3c2=O)cc1`, the Inhibition was 11.62%.

Regarding `Cc1cccc(NC(=O)Cn2nc3c4cc(-c5ccc(F)cc5)nn4ccn3c2=O)c1C`, the Inhibition is on record as -2.18%.

For `CCCCn1c(=O)c2sccc2n2c(=O)n(CC(=O)c3ccc(OC)c(OC)c3)nc12`, the Inhibition was determined as 13.6%.

On to `COc1ccc(Cl)cc1NC(=O)Cn1nc2c3cc(-c4ccc(C)c(C)c4)nn3ccn2c1=O`, for which the Inhibition was -18.41%.

For the molecule `COc1cccc(-n2ccn3c(SCc4ccccc4Cl)nnc3c2=O)c1`, the Inhibition is 8.33%.

`Cc1cccc(NC(=O)CSc2nnc3c4cc(-c5ccc(F)cc5)nn4ccn23)c1C`: the Inhibition is recorded as -11.28%.

For `Cc1cc(C)cc(N(Cc2ccccc2F)S(=O)(=O)c2cccn3c(C)nnc23)c1`, the Inhibition worked out at 15.31%.

For `CCC(Sc1nnc2c(=O)n(-c3ccc(C)c(C)c3)ccn12)C(=O)Nc1ccccc1C` (stereo not given), the Inhibition is on record as 13.17%.

For the molecule `Cc1ccc(NC(=O)Cn2c(=O)c3nnc(C(C)C)n3c3ccccc32)cc1C`, the Inhibition came to 7.95%.

In the case of `CC(=O)c1cccc(NC(=O)CSc2nnc3ccc(C(=O)Nc4cccc(F)c4)cn23)c1`, the Inhibition amounted to 12.95%.

For the molecule `Cc1cccc(C)c1NC(=O)CSc1nnc2c3cc(-c4ccc(F)cc4)nn3ccn12`, the Inhibition was -13.2%.

For `CCc1nnc2c(S(=O)(=O)N(Cc3cccc(F)c3)c3ccc(F)cc3)cccn12`, the Inhibition is -7.77%.

For `COc1ccc(CN(c2ccc(F)cc2)S(=O)(=O)c2cccn3c(C)nnc23)cc1`, the Inhibition worked out at 15.23%.

Regarding `CCc1cccc(C)c1NC(=O)CSc1nnc2ccc(C(=O)Nc3cccc(F)c3)cn12`, the Inhibition is given as 1.86%.

In the case of `Cc1cc2nn(CC(=O)Nc3cc(F)cc(F)c3)c(=O)n2c(Nc2ccccc2C)n1`, the Inhibition worked out at 5.53%.

In the case of `COc1ccc(-c2cc3c4nnc(SCC(=O)Nc5cccc(C#N)c5)n4ccn3n2)cc1`, the Inhibition was determined as 1.06%.

Consider `COc1ccc(-c2cc3c4nnc(SCC(=O)Nc5cccc(Cl)c5C)n4ccn3n2)cc1`, for which the Inhibition is -7.92%.

`COc1ccccc1-n1ccn2c(SCC(=O)Nc3ccc(F)cc3F)nnc2c1=O`: the Inhibition is -4.28%.

The test system of the next test is Escherichia coli. Conditions: Concentration 32 ug.mL-1;; ASSAY_TEST Inhibition of Bacterial Growth; detection method Absorption (OD600); MEDIA CAMHB; plate type 384well; NBS; CORNING #3640; time 18 hr.
Turning to `Cc1ccc(NC(=O)Cn2nc3c(SC4CCCCC4)nccn3c2=O)cc1F`, the Inhibition is reported as -1.05%.

For the molecule `Cc1nnc2ccc(S(=O)(=O)N(Cc3ccccc3Cl)c3cccc(F)c3)cn12`, the Inhibition is reported as -5.9%.

For the molecule `CCc1nnc2c(=O)n(CC(=O)Nc3ccc4c(c3)OCCO4)c3ccccc3n12`, the Inhibition is -4.51%.

Consider `Cc1ccc(-c2cc3c4nnc(CCC(=O)NCCCc5ccccc5)n4ccn3n2)cc1C`, for which the Inhibition is 1.28%.

For `O=c1c2sccc2n2c(=O)n(Cc3c(F)cccc3Cl)nc2n1Cc1cccs1`, the Inhibition came out at 0.39%.

Take `Cc1ccc(NC(=O)CSc2nnc3c(=O)n(-c4ccccc4)ccn23)c(C)c1`: the Inhibition is listed as -16.98%.

In the case of `CCCc1nnc2c(=O)n(CC(=O)Nc3ccc(Cl)c(Cl)c3)c3ccccc3n12`, the Inhibition stood at 0.68%.

As for `CCOC(=O)c1ccccc1NC(=O)CSc1nnc2ccc(C(=O)Nc3cccc(F)c3)cn12`, the Inhibition is given as -2.64%.

`COc1cccc(-n2ccn3c(SCC(=O)c4c[nH]c5ccccc45)nnc3c2=O)c1`: the Inhibition was -5.66%.

As for `Cc1ccc(NC(=O)CSc2nc3ccccc3n3cnnc23)c(Br)c1`, the Inhibition was -9.92%.

On to `CCCCn1c(=O)c2sccc2n2c(=O)n(CC(=O)N3CCCC(C(=O)OCC)C3)nc12` (stereo not given), for which the Inhibition is given as -5.26%.

For the molecule `O=C(Cn1nc2ccc(SC3CCCCC3)nn2c1=O)Nc1ccc2c(c1)OCO2`, the Inhibition is reported as -17.56%.

As for `CN(C(=O)Cn1nc2n(Cc3ccco3)c(=O)c3sccc3n2c1=O)c1ccccc1`, the Inhibition is given as -5.3%.

For the molecule `Cc1ccc(NC(=O)Cn2nc3c(N4CCCC4)nccn3c2=O)cc1Cl`, the Inhibition is reported as -0.46%.

In the case of `CC(C)CCNC(=O)Cn1nc2n(Cc3ccco3)c(=O)c3sccc3n2c1=O`, the Inhibition was 0.93%.

Take `CCOC(=O)c1ccc(NC(=O)Cn2nc3c4cc(-c5ccc(C)c(C)c5)nn4ccn3c2=O)cc1`: the Inhibition was -8.53%.

In the case of `CSc1cccc(NC(=O)Cn2nc3c(N4CCCC4)nccn3c2=O)c1`, the Inhibition is listed as -10.95%.

`Cc1ccc(NC(=O)CSc2nnc3n(CC4CCCO4)c(=O)c4sccc4n23)cc1F` (stereo not given): the Inhibition was -6.16%.

Regarding `Cc1nnc2ccc(S(=O)(=O)N(Cc3cccc(F)c3)c3cccc(Cl)c3)cn12`, the Inhibition is given as -14.72%.

As to `Cc1ccc(C)c(Cn2nc3n(CCC(C)C)c(=O)c4sccc4n3c2=O)c1`, the Inhibition came to 1.02%.

As for `Cc1cc(Br)ccc1NC(=O)Cn1nc2c(SC3CCCCC3)nccn2c1=O`, the Inhibition is given as -6.44%.

Turning to `COc1ccc(-c2cc3c4nnc(CCC(=O)NCc5ccc(OC)cc5OC)n4ccn3n2)cc1`, the Inhibition was determined as 5.82%.

Consider `CSc1ccc(CNC(=O)Cn2nc3c(Oc4cccc(C)c4C)nccn3c2=O)cc1`, for which the Inhibition was 2.94%.

In the case of `Cc1cccc(NC(=O)Cn2nc3c4cc(-c5ccc(F)cc5)nn4ccn3c2=O)c1C`, the Inhibition was -5.27%.

`CCCCn1c(=O)c2sccc2n2c(=O)n(CC(=O)c3ccc(OC)c(OC)c3)nc12`: the Inhibition was 0.21%.

Take `COc1ccc(Cl)cc1NC(=O)Cn1nc2c3cc(-c4ccc(C)c(C)c4)nn3ccn2c1=O`: the Inhibition is on record as -23.9%.

With `COc1cccc(-n2ccn3c(SCc4ccccc4Cl)nnc3c2=O)c1`, the Inhibition is -9.75%.

For `Cc1cccc(NC(=O)CSc2nnc3c4cc(-c5ccc(F)cc5)nn4ccn23)c1C`, the Inhibition is -13.99%.

As to `Cc1cc(C)cc(N(Cc2ccccc2F)S(=O)(=O)c2cccn3c(C)nnc23)c1`, the Inhibition is -0.2%.

In the case of `CCC(Sc1nnc2c(=O)n(-c3ccc(C)c(C)c3)ccn12)C(=O)Nc1ccccc1C` (stereo not given), the Inhibition is -4.12%.

In the case of `Cc1ccc(NC(=O)Cn2c(=O)c3nnc(C(C)C)n3c3ccccc32)cc1C`, the Inhibition is recorded as 6.48%.

As for `CC(=O)c1cccc(NC(=O)CSc2nnc3ccc(C(=O)Nc4cccc(F)c4)cn23)c1`, the Inhibition is on record as -3.3%.

On to `Cc1cccc(C)c1NC(=O)CSc1nnc2c3cc(-c4ccc(F)cc4)nn3ccn12`, for which the Inhibition is given as -12.65%.

As to `CCc1nnc2c(S(=O)(=O)N(Cc3cccc(F)c3)c3ccc(F)cc3)cccn12`, the Inhibition was -5%.

For `COc1ccc(CN(c2ccc(F)cc2)S(=O)(=O)c2cccn3c(C)nnc23)cc1`, the Inhibition is listed as -3.22%.

With `CCc1cccc(C)c1NC(=O)CSc1nnc2ccc(C(=O)Nc3cccc(F)c3)cn12`, the Inhibition is listed as 2%.

For the molecule `Cc1cc2nn(CC(=O)Nc3cc(F)cc(F)c3)c(=O)n2c(Nc2ccccc2C)n1`, the Inhibition was -3.12%.

With `COc1ccc(-c2cc3c4nnc(SCC(=O)Nc5cccc(C#N)c5)n4ccn3n2)cc1`, the Inhibition was -0.96%.

On to `COc1ccc(-c2cc3c4nnc(SCC(=O)Nc5cccc(Cl)c5C)n4ccn3n2)cc1`, for which the Inhibition is listed as -11.64%.

As for `COc1ccccc1-n1ccn2c(SCC(=O)Nc3ccc(F)cc3F)nnc2c1=O`, the Inhibition worked out at 0.2%.

The record behind these values is ChEMBL document CHEMBL4513146, “CO-ADD screening of Karazin Kharkiv National University (Ukraine) compounds”.
